This is an account of results in ChEMBL document CHEMBL2218924, “A broad activity screen in support of a chemogenomic map for kinase signalling research and drug discovery” (Biochem J, 2013).

Assay [1] concerns the target T1, Ephrin type-B receptor 1 (Homo sapiens) (UniProt P54762).
T1 sequence (whole entry): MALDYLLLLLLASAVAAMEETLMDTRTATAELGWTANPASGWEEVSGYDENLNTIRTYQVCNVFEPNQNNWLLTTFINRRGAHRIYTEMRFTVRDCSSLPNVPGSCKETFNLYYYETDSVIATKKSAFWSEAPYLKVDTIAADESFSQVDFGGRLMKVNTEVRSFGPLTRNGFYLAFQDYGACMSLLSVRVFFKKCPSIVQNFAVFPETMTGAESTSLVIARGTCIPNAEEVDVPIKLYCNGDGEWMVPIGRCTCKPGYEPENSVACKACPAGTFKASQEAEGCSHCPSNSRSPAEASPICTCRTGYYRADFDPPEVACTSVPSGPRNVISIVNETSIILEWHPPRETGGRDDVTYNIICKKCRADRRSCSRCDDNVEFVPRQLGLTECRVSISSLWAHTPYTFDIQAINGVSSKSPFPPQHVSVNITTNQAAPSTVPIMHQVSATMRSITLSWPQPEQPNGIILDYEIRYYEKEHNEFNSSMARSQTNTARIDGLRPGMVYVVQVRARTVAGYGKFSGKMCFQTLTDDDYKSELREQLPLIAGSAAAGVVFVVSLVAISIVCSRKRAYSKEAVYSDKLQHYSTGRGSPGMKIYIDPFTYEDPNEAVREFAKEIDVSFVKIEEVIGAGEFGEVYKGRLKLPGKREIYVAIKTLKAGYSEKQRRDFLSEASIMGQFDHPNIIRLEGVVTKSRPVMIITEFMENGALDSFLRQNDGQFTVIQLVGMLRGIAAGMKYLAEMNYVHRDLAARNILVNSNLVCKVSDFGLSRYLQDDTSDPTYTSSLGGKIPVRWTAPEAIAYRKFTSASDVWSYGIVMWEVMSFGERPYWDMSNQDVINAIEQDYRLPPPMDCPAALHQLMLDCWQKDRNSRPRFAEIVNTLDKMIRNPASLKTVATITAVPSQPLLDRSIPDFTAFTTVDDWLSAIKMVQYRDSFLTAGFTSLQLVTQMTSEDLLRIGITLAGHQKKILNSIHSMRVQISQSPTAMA
The note with it: at 10 µM.

Assay [2] addresses T2, Ephrin type-B receptor 2 (Homo sapiens) (UniProt P29323).
T2 sequence (whole entry): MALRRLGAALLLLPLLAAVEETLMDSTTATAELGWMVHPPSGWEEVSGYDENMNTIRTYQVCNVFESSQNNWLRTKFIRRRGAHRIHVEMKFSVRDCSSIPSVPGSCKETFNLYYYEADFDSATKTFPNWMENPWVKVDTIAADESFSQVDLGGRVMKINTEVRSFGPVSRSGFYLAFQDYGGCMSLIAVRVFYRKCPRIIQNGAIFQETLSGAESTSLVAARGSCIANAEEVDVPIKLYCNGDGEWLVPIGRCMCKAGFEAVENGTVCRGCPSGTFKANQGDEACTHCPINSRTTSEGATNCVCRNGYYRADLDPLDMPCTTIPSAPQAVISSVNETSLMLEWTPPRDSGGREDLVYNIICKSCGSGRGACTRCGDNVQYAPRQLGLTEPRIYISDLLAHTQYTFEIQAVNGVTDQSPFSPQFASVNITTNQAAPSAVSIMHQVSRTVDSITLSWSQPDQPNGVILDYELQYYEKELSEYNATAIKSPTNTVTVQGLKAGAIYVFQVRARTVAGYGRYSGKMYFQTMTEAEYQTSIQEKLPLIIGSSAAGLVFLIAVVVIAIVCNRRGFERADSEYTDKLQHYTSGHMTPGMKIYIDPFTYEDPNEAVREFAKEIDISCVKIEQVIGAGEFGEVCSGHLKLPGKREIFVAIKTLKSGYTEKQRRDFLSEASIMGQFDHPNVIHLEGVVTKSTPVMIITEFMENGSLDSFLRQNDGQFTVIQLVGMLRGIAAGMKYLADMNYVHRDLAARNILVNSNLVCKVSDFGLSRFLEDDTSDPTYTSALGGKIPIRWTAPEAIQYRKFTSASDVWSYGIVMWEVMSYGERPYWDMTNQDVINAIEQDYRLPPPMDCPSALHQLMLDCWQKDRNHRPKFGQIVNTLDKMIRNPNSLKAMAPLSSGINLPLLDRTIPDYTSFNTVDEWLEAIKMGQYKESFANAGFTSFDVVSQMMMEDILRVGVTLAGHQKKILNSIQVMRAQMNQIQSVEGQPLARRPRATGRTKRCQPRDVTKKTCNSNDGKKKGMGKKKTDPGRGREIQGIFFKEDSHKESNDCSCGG
Particulars: at 1 µM; call rule not given here.

In assay [3] the target is T2, Ephrin type-B receptor 2 (Homo sapiens). The note with it: at 10 µM.
Assay [4] deals with T3, Ephrin type-B receptor 3 (Homo sapiens) (UniProt P54753).
T3 sequence (whole entry): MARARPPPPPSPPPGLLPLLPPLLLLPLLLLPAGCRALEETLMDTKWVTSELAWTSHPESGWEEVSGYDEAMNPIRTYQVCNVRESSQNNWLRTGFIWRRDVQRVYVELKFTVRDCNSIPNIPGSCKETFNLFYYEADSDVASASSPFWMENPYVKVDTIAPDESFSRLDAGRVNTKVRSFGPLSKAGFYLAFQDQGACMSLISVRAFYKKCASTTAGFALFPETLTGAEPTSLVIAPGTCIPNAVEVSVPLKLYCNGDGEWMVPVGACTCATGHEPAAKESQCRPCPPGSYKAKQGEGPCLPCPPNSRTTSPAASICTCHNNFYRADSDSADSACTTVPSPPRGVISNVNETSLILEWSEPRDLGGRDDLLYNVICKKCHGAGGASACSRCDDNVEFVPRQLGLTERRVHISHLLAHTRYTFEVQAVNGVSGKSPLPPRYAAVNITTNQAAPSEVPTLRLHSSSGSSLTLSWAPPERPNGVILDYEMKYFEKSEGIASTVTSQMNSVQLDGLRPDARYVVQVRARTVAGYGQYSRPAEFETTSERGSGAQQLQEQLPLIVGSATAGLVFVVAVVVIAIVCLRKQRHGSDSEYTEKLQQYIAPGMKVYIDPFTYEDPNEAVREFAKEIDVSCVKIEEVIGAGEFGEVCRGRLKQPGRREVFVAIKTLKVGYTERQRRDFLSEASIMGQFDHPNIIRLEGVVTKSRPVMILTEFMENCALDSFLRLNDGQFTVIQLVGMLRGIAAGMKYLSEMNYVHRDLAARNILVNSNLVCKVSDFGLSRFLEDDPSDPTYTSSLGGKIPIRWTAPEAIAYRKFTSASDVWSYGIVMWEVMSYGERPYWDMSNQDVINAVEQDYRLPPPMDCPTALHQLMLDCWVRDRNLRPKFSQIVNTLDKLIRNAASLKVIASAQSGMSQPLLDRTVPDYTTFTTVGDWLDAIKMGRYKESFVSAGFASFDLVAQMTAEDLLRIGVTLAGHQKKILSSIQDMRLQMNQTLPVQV
The note with it: at 1 µM.

The target in assay [5] is T3, Ephrin type-B receptor 3 (Homo sapiens). Particulars: at 10 µM.
In assay [6] the target is T4, Ephrin type-B receptor 4 (Homo sapiens) (UniProt P54760).
T4 sequence (whole entry): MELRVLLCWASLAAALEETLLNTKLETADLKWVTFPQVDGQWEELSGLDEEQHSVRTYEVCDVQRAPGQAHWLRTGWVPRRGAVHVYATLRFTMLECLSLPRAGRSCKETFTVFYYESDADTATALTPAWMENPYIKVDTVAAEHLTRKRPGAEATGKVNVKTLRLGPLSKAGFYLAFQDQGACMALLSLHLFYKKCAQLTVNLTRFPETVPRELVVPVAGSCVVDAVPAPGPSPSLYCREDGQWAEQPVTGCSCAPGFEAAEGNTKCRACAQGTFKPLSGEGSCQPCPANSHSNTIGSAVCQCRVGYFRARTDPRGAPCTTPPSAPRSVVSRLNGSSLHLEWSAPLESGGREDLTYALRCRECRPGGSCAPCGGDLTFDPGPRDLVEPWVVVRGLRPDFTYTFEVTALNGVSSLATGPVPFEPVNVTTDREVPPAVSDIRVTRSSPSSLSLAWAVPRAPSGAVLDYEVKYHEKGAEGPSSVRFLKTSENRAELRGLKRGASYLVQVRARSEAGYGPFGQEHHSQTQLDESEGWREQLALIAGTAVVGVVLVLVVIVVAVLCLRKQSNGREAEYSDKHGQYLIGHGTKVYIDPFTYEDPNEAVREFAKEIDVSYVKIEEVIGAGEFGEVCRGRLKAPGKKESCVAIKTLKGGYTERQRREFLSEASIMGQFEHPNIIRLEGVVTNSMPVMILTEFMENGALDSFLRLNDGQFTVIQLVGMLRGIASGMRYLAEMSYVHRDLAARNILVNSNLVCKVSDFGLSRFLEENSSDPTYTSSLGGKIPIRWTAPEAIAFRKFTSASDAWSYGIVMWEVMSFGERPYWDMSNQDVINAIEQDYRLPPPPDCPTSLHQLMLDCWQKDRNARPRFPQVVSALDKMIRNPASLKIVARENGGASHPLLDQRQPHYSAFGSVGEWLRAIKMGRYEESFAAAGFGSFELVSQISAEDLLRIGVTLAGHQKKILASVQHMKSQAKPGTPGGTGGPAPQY
Particulars: at 1 µM.

Assay [7] addresses T4, Ephrin type-B receptor 4 (Homo sapiens). Particulars: at 10 µM.
In assay [8] the target is Receptor tyrosine-protein kinase erbB-4 (Homo sapiens) (UniProt Q15303). The note with it: at 1 µM.
Assay [9] shares this target. Particulars: at 10 µM.
Assay [10] concerns the target Focal adhesion kinase 1 (Homo sapiens) (UniProt Q05397). The note with it: at 1 µM.

Sequence of Receptor tyrosine-protein kinase erbB-4 (Homo sapiens) (Q15303 whole entry): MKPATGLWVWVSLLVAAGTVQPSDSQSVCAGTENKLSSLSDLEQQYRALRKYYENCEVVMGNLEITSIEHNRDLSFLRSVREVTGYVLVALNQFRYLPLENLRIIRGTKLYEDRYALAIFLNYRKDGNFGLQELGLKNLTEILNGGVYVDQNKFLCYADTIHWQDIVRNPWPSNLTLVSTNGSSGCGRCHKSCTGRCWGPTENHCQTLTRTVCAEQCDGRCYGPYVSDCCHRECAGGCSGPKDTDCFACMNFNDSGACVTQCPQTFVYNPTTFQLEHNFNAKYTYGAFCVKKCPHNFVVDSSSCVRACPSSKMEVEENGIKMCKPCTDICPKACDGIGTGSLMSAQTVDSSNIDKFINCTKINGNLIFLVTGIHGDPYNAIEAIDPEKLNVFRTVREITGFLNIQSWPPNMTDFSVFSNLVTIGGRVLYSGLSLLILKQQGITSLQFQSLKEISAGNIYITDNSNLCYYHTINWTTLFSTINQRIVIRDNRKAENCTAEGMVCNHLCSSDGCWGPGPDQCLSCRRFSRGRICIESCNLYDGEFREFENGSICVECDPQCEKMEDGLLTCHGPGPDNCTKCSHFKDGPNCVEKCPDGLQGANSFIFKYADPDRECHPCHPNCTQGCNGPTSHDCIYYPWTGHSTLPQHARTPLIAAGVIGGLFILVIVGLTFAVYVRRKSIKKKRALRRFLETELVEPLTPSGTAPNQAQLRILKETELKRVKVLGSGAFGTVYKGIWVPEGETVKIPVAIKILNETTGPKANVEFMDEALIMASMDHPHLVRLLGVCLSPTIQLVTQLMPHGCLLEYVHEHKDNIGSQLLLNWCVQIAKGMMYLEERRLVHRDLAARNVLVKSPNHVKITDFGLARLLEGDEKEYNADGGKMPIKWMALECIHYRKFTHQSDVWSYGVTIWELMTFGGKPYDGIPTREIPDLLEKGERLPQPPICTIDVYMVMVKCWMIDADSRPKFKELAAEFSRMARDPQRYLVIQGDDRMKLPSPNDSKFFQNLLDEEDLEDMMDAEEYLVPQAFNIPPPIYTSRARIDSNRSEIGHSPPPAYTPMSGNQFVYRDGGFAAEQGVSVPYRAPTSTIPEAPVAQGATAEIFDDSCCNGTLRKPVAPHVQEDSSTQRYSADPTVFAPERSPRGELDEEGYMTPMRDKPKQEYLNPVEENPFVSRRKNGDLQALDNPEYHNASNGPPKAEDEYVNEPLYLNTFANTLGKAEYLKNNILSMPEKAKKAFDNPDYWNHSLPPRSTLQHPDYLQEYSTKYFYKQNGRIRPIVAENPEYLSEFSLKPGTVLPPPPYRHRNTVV
Sequence of Focal adhesion kinase 1 (Homo sapiens) (Q05397 2-1052 limits assumed): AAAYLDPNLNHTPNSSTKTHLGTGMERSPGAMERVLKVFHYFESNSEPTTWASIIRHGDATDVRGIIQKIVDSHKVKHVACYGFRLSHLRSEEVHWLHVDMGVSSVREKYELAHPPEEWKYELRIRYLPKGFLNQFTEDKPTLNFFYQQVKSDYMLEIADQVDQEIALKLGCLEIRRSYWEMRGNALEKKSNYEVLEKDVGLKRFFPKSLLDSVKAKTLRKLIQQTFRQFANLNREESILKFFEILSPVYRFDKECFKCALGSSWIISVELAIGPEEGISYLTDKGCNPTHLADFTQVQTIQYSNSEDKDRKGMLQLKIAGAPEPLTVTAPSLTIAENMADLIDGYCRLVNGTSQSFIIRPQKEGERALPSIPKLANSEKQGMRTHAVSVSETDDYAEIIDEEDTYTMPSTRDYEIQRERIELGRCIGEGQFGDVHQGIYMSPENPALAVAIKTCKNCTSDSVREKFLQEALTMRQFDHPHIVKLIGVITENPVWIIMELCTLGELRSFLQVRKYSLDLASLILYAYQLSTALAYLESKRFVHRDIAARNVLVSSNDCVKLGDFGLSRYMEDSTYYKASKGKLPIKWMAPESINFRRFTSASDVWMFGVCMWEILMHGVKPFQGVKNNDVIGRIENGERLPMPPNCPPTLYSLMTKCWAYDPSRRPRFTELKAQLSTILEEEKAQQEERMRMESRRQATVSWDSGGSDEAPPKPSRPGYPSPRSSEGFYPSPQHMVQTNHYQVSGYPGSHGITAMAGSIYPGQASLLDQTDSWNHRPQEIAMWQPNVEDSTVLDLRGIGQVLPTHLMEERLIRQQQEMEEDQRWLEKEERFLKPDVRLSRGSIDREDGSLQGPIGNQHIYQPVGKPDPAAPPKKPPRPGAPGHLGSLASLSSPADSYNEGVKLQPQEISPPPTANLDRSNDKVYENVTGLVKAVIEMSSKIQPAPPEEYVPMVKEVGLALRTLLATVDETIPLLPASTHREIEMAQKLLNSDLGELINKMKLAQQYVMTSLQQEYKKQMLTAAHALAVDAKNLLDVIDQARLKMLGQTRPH

Consider `COc1ccc(C(=O)Nc2sc3c(c2C(N)=O)CCCC3)cc1OC`, for which the residual activity (as a rule, the signal under treatment as a percentage of the control signal) in assay [1] was 100%; in assay [2] it was 122%; in [3], 110%; in [4] it was 110% (inactive); in assay [5] it was 122%; in assay [6], 98%. Further, the residual activity in assay [7] came out at 120%; in [8], 87%; in assay [9], 97%; in assay [10], 119%.
